Experimental findings from the supplement of paper PMC9794691 are described below.

± gives the standard deviation of the averaged measurements.

Common to all, as to assay: area under confluence curve of osimertinib + compound combination regimen (DTP regrowth); compare to osimertinib-only DTP control AUC of the same experiment (AUC (confluence x time, arbitrary))
One experiment has as its system H1975. As to conditions: test compound dose 300 nM. In a few lines:
(§1)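 EGFR-mutant NSCLC lines were seeded at 20,000–30,000 cells/well in 48-well plates in RPMI 1640 with 10% FBS at 37 °C, 5% CO2. They got the EGFR inhibitor with a fixed-dose test compound upfront to the persister stage (10–21 days), then drug-free medium, or the inhibitor alone and then the test compound. Medium was refreshed every 3–4 days until inhibitor-only controls regrew to confluence. Area under the IncuCyte confluence–time curve came from Prism, median of triplicates where available.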

In the next experiment the test system is HCC2279. As to conditions: test compound dose 300 nM. The gist of the method:
as §1

A further experiment has as its system HCC2935. The following applies: test compound dose 300 nM. The gist of the method:
as §1

A further experiment has as its system HCC4006. As to conditions: test compound dose 300 nM. The gist of the method: as §1
The subject of another experiment is HCC827. As to conditions: test compound dose 300 nM. The gist of the method: as §1
The next experiment relates to II-18. As to conditions: test compound dose 300 nM. The gist of the method: as §1
For the next experiment, the system named is PC9. The gist of the method:
as §1

Consider `CN(C)CCCOc1ccc(-c2ccc3ncc4c(c3c2)n(C2CCOCC2)c(=O)n4C)cn1` + C=CC(=O)Nc1cc(Nc2nccc(-c3cn(C)c4ccccc34)n2)c(OC)cc1N(C)CCN(C)C [osimertinib], for which the “area under confluence curve” value with H1975 (dosing schedule: sequential, osimertinib-only DTP control AUC in same experiment: 19301, DMSO control AUC in same experiment: 26223) stood at 3330; in the experiment with H1975 (dosing schedule: upfront, osimertinib-only DTP control AUC in same experiment: 23997, DMSO control AUC in same experiment: 26223), 18100; with HCC2279 (dosing schedule: sequential, osimertinib-only DTP control AUC in same experiment: 26096, DMSO control AUC in same experiment: 14404), 24700; in the experiment with HCC2279 (dosing schedule: upfront, osimertinib-only DTP control AUC in same experiment: 33120, DMSO control AUC in same experiment: 14404), 33900; with HCC2935 (dosing schedule: sequential, osimertinib-only DTP control AUC in same experiment: 22314, DMSO control AUC in same experiment: 19215), 22300; with HCC2935 (dosing schedule: upfront, osimertinib-only DTP control AUC in same experiment: 29846, DMSO control AUC in same experiment: 19215), 30600. The “area under confluence curve” value was 12000 with HCC4006 (dosing schedule: sequential, osimertinib-only DTP control AUC in same experiment: 12791, DMSO control AUC in same experiment: 18415); 16000 with HCC4006 (dosing schedule: upfront, osimertinib-only DTP control AUC in same experiment: 17269, DMSO control AUC in same experiment: 18415); 12300 in the experiment on HCC827 (dosing schedule: sequential, osimertinib-only DTP control AUC in same experiment: 15330, DMSO control AUC in same experiment: 21320); 17400 in the experiment with HCC827 (dosing schedule: upfront, osimertinib-only DTP control AUC in same experiment: 20798, DMSO control AUC in same experiment: 21320); 9720 in the experiment with II-18 (dosing schedule: sequential, osimertinib-only DTP control AUC in same experiment: 8624, DMSO control AUC in same experiment: 11834); 10600 with II-18 (dosing schedule: upfront, osimertinib-only DTP control AUC in same experiment: 10856, DMSO control AUC in same experiment: 11834). The “area under confluence curve” value with PC9 (test compound dose 300 nM, dosing schedule: sequential, osimertinib-only DTP control AUC in same experiment: 7760, DMSO control AUC in same experiment: 29563) was 4600; with PC9 (test compound dose 300 nM, dosing schedule: sequential, osimertinib-only DTP control AUC in same experiment: 15001, DMSO control AUC in same experiment: 22064), 14800; with PC9 (test compound dose 300 nM, dosing schedule: sequential, osimertinib-only DTP control AUC in same experiment: 15044, DMSO control AUC in same experiment: 30604) it was 3980; in the experiment with PC9 (test compound dose 300 nM, dosing schedule: upfront, osimertinib-only DTP control AUC in same experiment: 11798, DMSO control AUC in same experiment: 29563), 5590; in the experiment with PC9 (test compound dose 300 nM, dosing schedule: upfront, osimertinib-only DTP control AUC in same experiment: 20672, DMSO control AUC in same experiment: 30604), 5990; with PC9 (test compound dose 300 nM, dosing schedule: upfront, osimertinib-only DTP control AUC in same experiment: 24924, DMSO control AUC in same experiment: 22064), 22400.

With `CN(C)C(=O)c1cc2cnc(Nc3ccc(N4CCNCC4)cn3)nc2n1C1CCCC1` [Ribociclib] + C=CC(=O)Nc1cc(Nc2nccc(-c3cn(C)c4ccccc34)n2)c(OC)cc1N(C)CCN(C)C [osimertinib], the “area under confluence curve” value was 13600 in the experiment on PC9 (test compound dose 300 nM, dosing schedule: sequential, osimertinib-only DTP control AUC in same experiment: 23366, DMSO control AUC in same experiment: 88996) and 20500 in the experiment on PC9 (test compound dose 300 nM, dosing schedule: upfront, osimertinib-only DTP control AUC in same experiment: 29852, DMSO control AUC in same experiment: 88996).

Regarding `CS(=O)(=O)N1CCN(Cc2cc3nc(-c4cccc5[nH]ncc45)nc(N4CCOCC4)c3s2)CC1` + C=CC(=O)Nc1cc(Nc2nccc(-c3cn(C)c4ccccc34)n2)c(OC)cc1N(C)CCN(C)C [osimertinib], the “area under confluence curve” value came to 1580 ± 160 in the experiment on PC9 (test compound dose 1000 nM, dosing schedule: sequential, osimertinib-only DTP control AUC in same experiment: 1963, DMSO control AUC in same experiment: 30580) and 4540 ± 320 with PC9 (test compound dose 1000 nM, dosing schedule: upfront, osimertinib-only DTP control AUC in same experiment: 8618, DMSO control AUC in same experiment: 30580).

For the compound `CN1CCN(c2nc(C3=C(c4c[nH]c5ccccc45)C(=O)NC3=O)c3ccccc3n2)CC1` [Sotrastaurin] + C=CC(=O)Nc1cc(Nc2nccc(-c3cn(C)c4ccccc34)n2)c(OC)cc1N(C)CCN(C)C [osimertinib], the “area under confluence curve” value came to 9060 with PC9 (test compound dose 1000 nM, dosing schedule: sequential, osimertinib-only DTP control AUC in same experiment: 10175, DMSO control AUC in same experiment: 27958) and 10800 with PC9 (test compound dose 1000 nM, dosing schedule: upfront, osimertinib-only DTP control AUC in same experiment: 16134, DMSO control AUC in same experiment: 27958).

On to `CCOC(=O)c1ccnc(CNCC(=O)N(CC)CCN(C)C)c1` + C=CC(=O)Nc1cc(Nc2nccc(-c3cn(C)c4ccccc34)n2)c(OC)cc1N(C)CCN(C)C [osimertinib], for which the “area under confluence curve” value was found to be 3420 in the experiment on PC9 (test compound dose 1000 nM, dosing schedule: sequential, osimertinib-only DTP control AUC in same experiment: 3562, DMSO control AUC in same experiment: 31840) and 16700 in the experiment with PC9 (test compound dose 1000 nM, dosing schedule: upfront, osimertinib-only DTP control AUC in same experiment: 19015, DMSO control AUC in same experiment: 31840).

Consider `O=C(NC[C@H](O)CN1CCc2ccccc2C1)c1ccnc(NC2CCC2)c1` + C=CC(=O)Nc1cc(Nc2nccc(-c3cn(C)c4ccccc34)n2)c(OC)cc1N(C)CCN(C)C [osimertinib], for which the “area under confluence curve” value in the experiment with H1975 (dosing schedule: sequential, osimertinib-only DTP control AUC in same experiment: 15943, DMSO control AUC in same experiment: 20657) turned out to be 14900; in the experiment with H1975 (dosing schedule: upfront, osimertinib-only DTP control AUC in same experiment: 27804, DMSO control AUC in same experiment: 20657), 25700; in the experiment with HCC2279 (dosing schedule: sequential, osimertinib-only DTP control AUC in same experiment: 15997, DMSO control AUC in same experiment: 40085), 8560; with HCC2279 (dosing schedule: upfront, osimertinib-only DTP control AUC in same experiment: 28057, DMSO control AUC in same experiment: 40085), 8330; in the experiment on HCC2935 (dosing schedule: sequential, osimertinib-only DTP control AUC in same experiment: 7139, DMSO control AUC in same experiment: 15413), 8090; in the experiment on HCC2935 (dosing schedule: upfront, osimertinib-only DTP control AUC in same experiment: 19044, DMSO control AUC in same experiment: 15413), 16100. Also, the “area under confluence curve” value worked out at 9080 in the experiment on HCC4006 (dosing schedule: sequential, osimertinib-only DTP control AUC in same experiment: 14882, DMSO control AUC in same experiment: 10921); 6670 in the experiment with HCC4006 (dosing schedule: upfront, osimertinib-only DTP control AUC in same experiment: 18913, DMSO control AUC in same experiment: 10921); 5240 in the experiment with HCC827 (dosing schedule: sequential, osimertinib-only DTP control AUC in same experiment: 5666, DMSO control AUC in same experiment: 43928); 24000 in the experiment with HCC827 (dosing schedule: upfront, osimertinib-only DTP control AUC in same experiment: 19044, DMSO control AUC in same experiment: 43928); 18800 with II-18 (dosing schedule: sequential, osimertinib-only DTP control AUC in same experiment: 21122, DMSO control AUC in same experiment: 7080); 6900 in the experiment on II-18 (dosing schedule: upfront, osimertinib-only DTP control AUC in same experiment: 22894, DMSO control AUC in same experiment: 7080). For the same compound, the “area under confluence curve” value in the experiment on PC9 (test compound dose 100 nM, dosing schedule: sequential, osimertinib-only DTP control AUC in same experiment: 12891, DMSO control AUC in same experiment: 44384) amounted to 979; with PC9 (test compound dose 100 nM, dosing schedule: upfront, osimertinib-only DTP control AUC in same experiment: 16570, DMSO control AUC in same experiment: 44384), 3800.
